Assay results as given in PubChem BioAssay AID1159580 (chemical genetic matrix, 2015).
Out of some 5,500 compounds screened, about 2,000 (36%) were called active. About 18% were inconclusive and are not listed. Cut-off read from the data, not from the text of the source: active = normalized growth mostly below about 0.91 (no sharp cut-off); inconclusive = no clear call, values can overlap the other calls; inactive = mostly above about 0.92. The list shows a part of the results.

Assay: chemical genetic growth profiling, strain panel (AID 1159580);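 note: tested at 20 µM; growth read once vehicle control cultures reached saturation at 30 °C; 1 = growth at the plate median or of vehicle wells; lower values mean less growth of the strain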
Conditions: growth OD
[1] = S. cerevisiae deletion strains, locus YDL101C, strain DUN1, active compounds read low
[2] = S. cerevisiae deletion strains, locus YHR030C, strain SLT2, active compounds read low

Measured: normalized growth

CC(=O)c1ccc(N2C(=O)CSCC2=O)cc1
inactive: S. cerevisiae deletion strains, locus YAL013W, strain DEP1, active compounds read low 0.999 | S. cerevisiae deletion strains, locus YBR229C, strain ROT2, active compounds read low 0.999 | [1] 1.01 | S. cerevisiae deletion strains, locus YDL134C, strain PPH21, active compounds read low 0.977 | S. cerevisiae deletion strains, locus YDR150W, strain NUM1, active compounds read low 0.984 | S. cerevisiae deletion strains, locus YEL061C, strain CIN8, active compounds read low 1.02 | S. cerevisiae deletion strains, locus YGR078C, strain PAC10, active compounds read low 1 | S. cerevisiae deletion strains, locus YGR229C, strain SMI1, active compounds read low 0.972 | [2] 1.02 | S. cerevisiae deletion strains, locus YHR087W, strain rtc3, active compounds read low 1 | S. cerevisiae deletion strains, locus YJR043C, strain POL32, active compounds read low 0.991 | S. cerevisiae deletion strains, locus YJR075W, strain HOC1, active compounds read low 1.02 | S. cerevisiae deletion strains, locus YLR039C, strain RIC1, active compounds read low 0.962 | S. cerevisiae deletion strains, locus YLR058C, strain SHM2 (second series), active compounds read low 0.999 | S. cerevisiae deletion strains, locus YLR085C, strain ARP6, active compounds read low 1.04 | S. cerevisiae deletion strains, locus YLR262C, strain YPT6, active compounds read low 0.912 | S. cerevisiae deletion strains, locus YML094W, strain GIM5, active compounds read low 1.03 | S. cerevisiae deletion strains, locus YMR219W, strain ESC1, active compounds read low 0.994 | S. cerevisiae deletion strains, locus YMR263W, strain SAP30, active compounds read low 0.999 | S. cerevisiae deletion strains, locus YMR307W, strain GAS1, active compounds read low 1.11 | S. cerevisiae deletion strains, locus YNL153C, strain GIM3, active compounds read low 1.01 | S. cerevisiae deletion strains, locus YNL298W, strain CLA4 (second series), active compounds read low 0.992 | S. cerevisiae deletion strains, locus YNL322C, strain KRE1, active compounds read low 0.988 | S. cerevisiae deletion strains, locus YNR030W, strain Alg12, active compounds read low 0.996 | S. cerevisiae deletion strains, locus YPL055C, strain LGE1, active compounds read low 1.02 | S. cerevisiae deletion strains, locus YPL241C, strain CIN2, active compounds read low 0.983 | S. cerevisiae deletion strains, locus YPR135W, strain CTF4, active compounds read low 0.99 | S. cerevisiae strains, strain wild type, active compounds read low 0.97

CC1=CC(=O)N(c2ccc(OC(F)(F)F)cc2)C1=O
inactive: S. cerevisiae deletion strains, locus YJL128C, strain PBS2, active compounds read low 0.9 | S. cerevisiae deletion strains, locus YPR106W, strain ISR1, active compounds read low 0.901 | S. cerevisiae deletion strains, locus YPR111W, strain DBF20, active compounds read low 0.907 | S. cerevisiae deletion strains, strain NNK1, active compounds read low 0.893
active: S. cerevisiae deletion strains, locus YAR019C, strain CDC15, active compounds read low 0.852 | S. cerevisiae deletion strains, locus YBL105C, strain PKC1, active compounds read low 0.873 | S. cerevisiae deletion strains, locus YBR135W, strain CKS1, active compounds read low 0.857 | S. cerevisiae deletion strains, locus YBR136W, strain MEC1, active compounds read low 0.87 | S. cerevisiae deletion strains, locus YBR160W, strain CDC28, active compounds read low 0.873 | S. cerevisiae deletion strains, locus YDL017W, strain CDC7, active compounds read low 0.872 | S. cerevisiae deletion strains, locus YDL028C, strain MPS1, active compounds read low 0.857 | [1] 0.869 | S. cerevisiae deletion strains, locus YDL108W, strain KIN28, active compounds read low 0.868 | S. cerevisiae deletion strains, locus YDL132W, strain cdc53, active compounds read low 0.847 | S. cerevisiae deletion strains, locus YDL214C, strain PRR2, active compounds read low 0.467 | S. cerevisiae deletion strains, locus YDR052C, strain DBF4, active compounds read low 0.883 | S. cerevisiae deletion strains, locus YDR054C, strain cdc34, active compounds read low 0.853 | S. cerevisiae deletion strains, locus YDR226W, strain ADK1, active compounds read low 0.862 | S. cerevisiae deletion strains, locus YDR477W, strain SNF1, active compounds read low 0.377 | S. cerevisiae deletion strains, locus YER123W, strain YCK3, active compounds read low 0.281 | S. cerevisiae deletion strains, locus YER133W, strain GLC7, active compounds read low 0.339 | S. cerevisiae deletion strains, locus YFL009W, strain cdc4, active compounds read low 0.849 | S. cerevisiae deletion strains, locus YFL029C, strain CAK1, active compounds read low 0.837 | S. cerevisiae deletion strains, locus YFR003C, strain YPI1, active compounds read low 0.878 | S. cerevisiae deletion strains, locus YFR019W, strain FAB1, active compounds read low 0.512 | S. cerevisiae deletion strains, locus YFR028C, strain CDC14, active compounds read low 0.865 | S. cerevisiae deletion strains, locus YGR040W, strain KSS1, active compounds read low 0.384 | S. cerevisiae deletion strains, locus YGR052W, strain FMP48, active compounds read low 0.421 | S. cerevisiae deletion strains, locus YGR092W, strain DBF2, active compounds read low 0.217 | [2] 0.283 | S. cerevisiae deletion strains, locus YHR079C, strain IRE1, active compounds read low 0.35 | S. cerevisiae deletion strains, locus YHR082C, strain KSP1, active compounds read low 0.316 | S. cerevisiae deletion strains, locus YHR205W, strain SCH9, active compounds read low 0.331 | S. cerevisiae deletion strains, locus YIL147C, strain SLN1, active compounds read low 0.873 | S. cerevisiae deletion strains, locus YJL095W, strain BCK1, active compounds read low 0.302 | S. cerevisiae deletion strains, locus YJL157C, strain FAR1, active compounds read low 0.487 | S. cerevisiae deletion strains, locus YJR016C, strain ILV3, active compounds read low 0.862 | S. cerevisiae deletion strains, locus YJR066W, strain TOR1 (second series), active compounds read low 0.39 | S. cerevisiae deletion strains, locus YJR066W, strain TOR1, active compounds read low 0.272 | S. cerevisiae deletion strains, locus YKL048C, strain ELM1, active compounds read low 0.556 | S. cerevisiae deletion strains, locus YKL067W, strain YNK1, active compounds read low 0.509 | S. cerevisiae deletion strains, locus YKL101W, strain HSL1, active compounds read low 0.494 | S. cerevisiae deletion strains, locus YKL193C, strain SDS22, active compounds read low 0.863 | S. cerevisiae deletion strains, locus YKL203C, strain TOR2, active compounds read low 0.382 | S. cerevisiae deletion strains, locus YLR113W, strain HOG1, active compounds read low 0.336 | S. cerevisiae deletion strains, locus YLR133W, strain CKI1, active compounds read low 0.531 | S. cerevisiae deletion strains, locus YLR403W, strain SFP1, active compounds read low 0.326 | S. cerevisiae deletion strains, locus YML070W, strain DAK1, active compounds read low 0.401 | S. cerevisiae deletion strains, locus YMR001C, strain CDC5, active compounds read low 0.854 | S. cerevisiae deletion strains, locus YMR205C, strain PFK2 (second series), active compounds read low 0.563 | S. cerevisiae deletion strains, locus YMR277W, strain FCP1, active compounds read low 0.868 | S. cerevisiae deletion strains, locus YNL006W, strain LST8, active compounds read low 0.885 | S. cerevisiae deletion strains, locus YNL020C, strain ARK1, active compounds read low 0.558 | S. cerevisiae deletion strains, locus YNL161W, strain CBK1, active compounds read low 0.865 | S. cerevisiae deletion strains, locus YNL183C, strain NPR1, active compounds read low 0.201 | S. cerevisiae deletion strains, locus YNL207W, strain RIO2, active compounds read low 0.847 | S. cerevisiae deletion strains, locus YNL222W, strain SSU72, active compounds read low 0.864 | S. cerevisiae deletion strains, locus YNL307C, strain MCK1 (second series), active compounds read low 0.413 | S. cerevisiae deletion strains, locus YOL078W, strain AVO1, active compounds read low 0.858 | S. cerevisiae deletion strains, locus YOL136C, strain PFK27, active compounds read low 0.436 | S. cerevisiae deletion strains, locus YOR061W, strain CKA2, active compounds read low 0.576 | S. cerevisiae deletion strains, locus YOR119C, strain RIO1, active compounds read low 0.384 | S. cerevisiae deletion strains, locus YOR231W, strain MKK1, active compounds read low 0.4 | S. cerevisiae deletion strains, locus YOR329C, strain SCD5, active compounds read low 0.869 | S. cerevisiae deletion strains, locus YPL031C, strain PHO85, active compounds read low 0.311 | S. cerevisiae deletion strains, locus YPL153C, strain RAD53, active compounds read low 0.372 | S. cerevisiae deletion strains, locus YPL204W, strain HRR25, active compounds read low 0.391 | S. cerevisiae deletion strains, locus YPL209C, strain IPL1, active compounds read low 0.862 | S. cerevisiae deletion strains, locus YPL256C, strain CLN2, active compounds read low 0.33 | S. cerevisiae deletion strains, locus YPR025C, strain CCL1, active compounds read low 0.855 | S. cerevisiae deletion strains, strain TSCII, active compounds read low 0.859
